# Screens as filed in PubChem BioAssay.
# In the library only some 2.1% were active in any assay of this set; here they are far more common.
# PGE2 EP2 inh: blocks the human prostaglandin E2 receptor EP2; C6 glioma cells expressing human EP2, cAMP TR-FRET; cells stimulated with saturating PGE2; 260,000 compounds, 0.52% hits; inhibition, % at 25 µM; P43116;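 active = percent inhibition above 40 after rounding to a whole number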;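 also: rat C6 glioma host cells with rolipram phosphodiesterase inhibitor present; the protocol text gives 20 µM as final concentration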
# Target sequence (P43116 whole entry, looked up): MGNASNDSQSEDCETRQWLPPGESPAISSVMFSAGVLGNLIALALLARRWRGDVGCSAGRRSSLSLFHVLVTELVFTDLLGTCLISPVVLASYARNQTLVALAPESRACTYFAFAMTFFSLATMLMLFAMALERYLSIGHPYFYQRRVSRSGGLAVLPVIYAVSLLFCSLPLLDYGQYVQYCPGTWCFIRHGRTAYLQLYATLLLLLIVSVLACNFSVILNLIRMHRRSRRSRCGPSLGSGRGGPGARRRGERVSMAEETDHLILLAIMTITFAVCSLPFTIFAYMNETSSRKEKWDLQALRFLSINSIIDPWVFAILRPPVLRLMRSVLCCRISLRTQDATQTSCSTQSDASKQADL
# EP2 modulator: modulates human prostaglandin E2 receptor EP2 signaling | EP2-expressing cells, cAMP HTRF FRET, PGE2 co-stimulation | induction, % at 25 µM | 260,000 compounds, 0.83% hits | AID 940;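 active = compounds whose cAMP rise, as percent of the full-agonist control response, exceeds 60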;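 also: rat C6 glioma line stably carrying human EP2 under a CMV promoter; the protocol text gives 20 µM as final concentration; 100% = response of wells given 1 µM PGE2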
# HMGR II inh: E. faecalis class II HMG-CoA reductase inhibition; purified E. faecalis HMGR, NADPH absorbance 340 nm kinetic; inhibition, % at 10 µM; 190,000 compounds, 0.41% hits;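 active = inhibition above a set limit, the median over all tested compounds plus 3 SD, cut at about 9.5% in these data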;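 also: enzyme runs in reverse so mevalonate oxidation gives rising NADPH absorbance; 0% = complete reaction with DMSO and 100% = background rate lacking mevalonate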
# GSH bead fluor: compound fluoresces at 488/530 nm on GSH beads | 190,000 compounds, 0.25% hits | GSH beads flow cytometry, compound fluorescence 488/530 nm; stronger effect = higher value | AID 1776 | fluorescence (KMESF) at 10 µM; in the data active = fluorescence above about 89;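 also: glutathione beads carrying GST-tagged Bcl family fusion proteins plus one bare bead set; values are compound well signal with DMSO vehicle wells as background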
# Avidin bead fluor: avidin bead compound fluorescence profile; Avidin beads, compound fluorescence 488/530 nm, flow cytometry; stronger effect = higher value; 220,000 compounds, 0.38% hits; AID 1775; fluorescence (KMESF) at 10 µM; in the data active = fluorescence above about 47
# The depositor's hits bear a star; . = no result given.
SMILES,PGE2 EP2 inh,EP2 modulator,HMGR II inh,GSH bead fluor,Avidin bead fluor
Cc1cc(C)cc(OCC(=O)NNC(=O)CCC(=O)NCc2ccccc2)c1,14,-12,-4,152*,3
Cc1onc(-c2c(F)cccc2Cl)c1C(=O)ONC(=O)c1ccccc1,7,-14,.,.,6
CC(=O)c1ccc(N(CC(=O)NC2CCCC2)C(=O)CNC(=O)c2ccco2)cc1,7,-17,.,.,.
NC(=O)SC/C(=N\S(=O)(=O)c1ccccc1)Nc1ccccc1,3,9,-4,47,189*
C=CCNC(=O)CN1CCC(NC(=O)c2ccc(OC)c(OC)c2)CC1,7,-18,.,.,.
CN(C)c1ccc(/C=C2\SC(=S)N(Nc3ncc(C(F)(F)F)cc3Cl)C2=O)cc1,5,3,-1,45,56*
Cc1cc2cc(C(c3nnnn3Cc3ccccc3)N3CCOCC3)c(=O)[nH]c2cc1C (stereo unspecified),15,-12,.,.,.
CC(=O)c1cc(C#N)c(SCC(=O)OC(C)C)nc1C,6,12,-3,17,9
CC(C(=O)N1CCC2(CC1)NC(=O)c1cccnc1N2C)c1n[nH]c(=O)c2ccccc12 (stereo unspecified),4,-32,.,.,.
COc1ccccc1NC(=O)/C(=C\c1cccs1)NC(=O)c1ccco1,9,4,.,.,49*
Cc1occc1-c1nnc(SCC(=O)Nc2ccc3c(c2)OCO3)n1Cc1ccccc1,5,38,.,.,.
CN1CCN(C2=C(Cl)C(=O)C(c3cnc(N4CCCCC4)s3)=C(Cl)C2=O)CC1,104*,-57,-7,34,2
Cc1ccc(C(=O)N(Cc2cc3cccc(C)c3[nH]c2=O)C2CCCCC2)cc1,7,-30,.,.,.
COc1ccc(N2CC(O)=C(c3nc(-c4ccc(Br)cc4)cs3)C2=N)cc1,48*,-32,-2,13,12
COC(=O)c1ccc(NC(=O)C2CCN(C(=O)c3cc(OC)cc(OC)c3)CC2)cc1,10,-16,.,.,.
O=C(CN1C(=O)NC2(CCCCC2)C1=O)Nc1cccc(S(=O)(=O)N2CCOCC2)c1,16,-11,.,.,4
O=C(NC1(c2ccc(F)cc2)CCCC1)c1cnccn1,12,-30,.,.,.
COCCN(C(=O)c1csnn1)C(C(=O)NC(C)(C)C)c1c(F)cccc1Cl (stereo unspecified),14,-3,.,.,.
Cc1cc(N/N=C/c2ccc(O)c(C)c2O)nc(-c2ccccc2O)n1,91*,-7,-5,8,16
C=CCn1c(Oc2ccccc2)nc2c1c(=O)n(C)c(=O)n2C,7,13,16*,19,3
O=C(Nc1ccccc1Cl)NC1CCS(=O)(=O)C1 (stereo unspecified),11,-40,.,.,.
N#Cc1cn(Cc2ccc(Cl)cc2)c2ccccc12,15,67*,.,.,.
Cc1ccc(NC(=O)c2ccco2)c(NC(=O)c2ccccc2)c1,8,-30,.,.,.
O=c1c2c(C(F)(F)F)cc(C(F)(F)F)nc2[nH]n1-c1ccccc1,13,22,-1,89*,5
Cc1ccc(C)c(NC(=O)C2CCN(c3ncccn3)CC2)c1,5,19,.,.,.
SMILES,PGE2 EP2 inh,EP2 modulator,HMGR II inh,GSH bead fluor,Avidin bead fluor
Cc1cccc(N/N=C(\C#N)S(=O)(=O)C(C)(C)C)c1,0,-8,17*,10,22
Cc1cc2c(cc3c(=O)n(CC(=O)NC(c4ccccc4)c4ccccc4)nc(C)n32)o1,5,-21,.,.,.
Cc1nc2cc(NC(=O)/C=C/c3ccc(N(C)C)cc3)ccc2s1,82*,-117,.,.,.
COc1cc(OC)cc(C(=O)Nc2nnc(SCC(=O)Nc3ccc(F)c(Cl)c3)s2)c1,5,-41,.,.,.
O=C(CCCn1nnc2ccccc2c1=O)N[C@H](C(=O)O)c1ccccc1,8,-3,.,.,49*
Cc1ccc2cc(CN(Cc3ccccc3)Cc3nnnn3C3CCCC3)c(=O)[nH]c2c1,6,62*,-2,22,4
CCOc1ccc(-n2c(C)nc3cc(C(=O)NCCN4CCOCC4)ccc32)cc1,3,6,-3,104*,7
CCN(CC)C(=O)Oc1ccc(Cl)c2ccccc12,13,-3,-2,25,23
CCOC(=O)c1ccc(N2C(=O)C=CC2=O)cc1,111*,-39,0,35,5
COc1ccc(NS(=O)(=O)c2cc([N+](=O)[O-])ccc2N/N=C\c2c(C)[nH]c3ccccc23)cc1,13,-37,-9,19,51*
